Where two headings read alike, the source gives them in different places. Out of some 13,000 compounds screened, about 3,200 (25%) showed an effect of 50% or more. The list shows a part of the results.
Test system: P. falciparum stage V gametocytes
Design: BacTiter-Glo ATP luminescence viability of purified stage V gametocytes in 384-well plates, per cent inhibition versus DMSO
Conditions: 48 h, 5 µM, inhibitor

Compound | % Inhibition [%] | % Inhibition (% Inhibition) [%]
Cc1nnsc1C(=O)Nc1ccc(-c2ccc(-c3nc4ccccc4[nH]3)s2)cc1 [TCMDC-137077] | 0.7938 | 
CCN(CC)CCCOC(=O)c1ccc2c(c1)-c1ccc(C(=O)OCCCN(CC)CC)c3cccc-2c13 [TCMDC-125491] | 109 | 
CCOC(=O)c1ccc(NC(=O)Nc2cccc(-c3cccc(-c4nc5ccccc5[nH]4)c3)c2)cc1 [TCMDC-133263] | 2.081 | 
Cc1nc(N)nc(N)c1-c1cc(Cl)c(N)c(Cl)c1 [TCMDC-137386] | -88.48 | 
COCCNCc1cccc(-c2ccc(CNC3CCN(Cc4ccccc4)CC3)cc2)c1 [TCMDC-140489] | 85.27 | 
Cc1ccc2[nH]c(C3CCCNC3)c(-c3ccncc3)c2c1 (stereo not shown) [TCMDC-134505] | 76.33 | 
O=C(Nc1cccc(-c2cccc(-c3nc4ccccc4[nH]3)c2)c1)NC1CC1c1ccccc1 (stereo not shown) [TCMDC-133256] |  | 3.053
Cl.Nc1nc(Nc2cccc(O)c2)nc2ccccc12 [TCMDC-124459] | 5.684 | 
Cc1cc(N)c2cc(NC(=O)c3cc4ccccc4s3)ccc2n1 [TCMDC-139336] | 120.6 | 
COc1ccccc1/C=C/C(=O)NC1CCC(CCN2CCc3ccc(-c4cc(C)no4)cc3CC2)CC1 (stereo not shown) [TCMDC-139975] | 80.37 | 
CCOC(=O)/C(=N\OC(C(=O)OC(C)(C)C)c1ccccc1)c1csc(NC(c2ccccc2)(c2ccccc2)c2ccccc2)n1 (stereo not drawn) [TCMDC-131980] | 21.22 | 
Cc1cc(N2CCN(CC3CCN(C)CC3)CC2)nc(Nc2ccc(Cl)cc2)n1 [TCMDC-137012] | 55.47 | 
COc1ccc2nccc([C@@H](O)CN3CCC(NCc4cc5c(Cl)cccc5[nH]4)CC3)c2c1 [TCMDC-140695] | 48.39 | 
CCCCN1CC[C@@H](CCC(O)c2ccnc3ccc(OCCC(C)C)cc23)[C@@H](CC)C1 (stereo partly drawn) [TCMDC-131481] | 66.25 | 
CC1(C)N=C(N)N=C(N)N1OCCSc1ccc(Cl)c(Cl)c1 [TCMDC-131704] | 5.969 | 
CS(=O)(=O)CCCNCc1ccc(-c2cc3c(Nc4ccc(OCc5ccccc5)cc4)ncnc3cn2)o1 [TCMDC-138081] | 11.38 | 
NCC1CCCN1Cc1ccc(-c2ccc(-c3nc4ccc(F)cc4[nH]3)cc2)cc1 (stereo not shown) [TCMDC-132994] | 65.53 | 
c1ccc(Oc2ccc(Nc3ccnc4cc(-c5csc(CN6CCCCC6)n5)ccc34)cc2)nc1 [TCMDC-138428] | -35.56 | 
O=C(NC1CCN(Cc2ccccc2)CC1)c1ccc(-c2nc3cc(Cl)c(F)cc3[nH]2)s1 [TCMDC-140100] | 2.226 | 
CC(C)n1c(CC2CCN(CC3CCN(C(=O)/C=C/c4ccc(Cl)c(Cl)c4)CC3)CC2)nc2ccccc21 [TCMDC-140372] | 82.38 | 
Oc1ccc(CCNc2nc(NCCOc3cccc4ccccc34)nc(N3CCNCC3)n2)cc1 [TCMDC-134132] | -65.6 | 
N#Cc1ccc2c(c1)CCN(CCC1CCC(NC(=O)c3cc4cccc(Cl)c4[nH]3)CC1)CC2 (stereo not shown) [TCMDC-139685] | -1.386 | 
COc1c(C2CCN(CCN3CCC(CNC(=O)c4ccc(-c5ccc(C#N)cc5)cc4)CC3)CC2)ccc2c1CCCC2 [TCMDC-138859] | 105.9 | 
CS(=O)(=O)CCN(CCS(C)(=O)=O)Cc1ccc(-c2ccc3ncnc(Nc4ccc(OCc5cccc(F)c5)c(Cl)c4)c3c2)o1 [TCMDC-138624] | 0.5882 | 

Compound | % Inhibition [%] | % Inhibition (% Inhibition) [%]
O=C(Nc1cc(C(F)(F)F)cc(C(F)(F)F)c1)NC(CCCN1CCC2(CC1)OCc1ccccc12)c1ccc(Cl)c(Cl)c1 (stereo not drawn) [TCMDC-141899] | -60.02 | 
c1ccc(Oc2ccc(Nc3ccnc4cc(-c5cccc(CN6CCOCC6)c5)ccc34)cc2)cc1 [TCMDC-138475] | -43.1 | 
O=C(NCc1ccc(F)cc1)Nc1cccc(-c2ccc(-c3nc4ccccc4[nH]3)cc2)c1 [TCMDC-133300] | 7.874 | 
CC(=O)Nc1nnc(SCc2c(C)cc(C(C)(C)C)cc2C)s1 [TCMDC-125446] | 0.04812 | 
CCCN(CCC)C(=O)c1cc(C(=O)N[C@@H](Cc2ccccc2)[C@H](O)CNC(C)(C)c2cccc(C(F)(F)F)c2)cc(N2CCCCS2(=O)=O)c1 [TCMDC-134675] | 20.25 | 
O=C(O)C1Cc2c([nH]c3ccccc23)C(c2ccc(Cl)cc2Cl)N1 (stereo not shown) [TCMDC-125815] | 25.42 | 
NC1(C(=O)O)Cc2ccc(Cl)cc2C1 (stereo not drawn) [TCMDC-131768] | 8.887 | 
O=C(/C=C/c1ccc(F)cc1)NC1CCC(CCN2CCc3ccc(-n4cccn4)cc3CC2)CC1 (stereo not drawn) [TCMDC-140323] | -53.18 | 
CCn1ccc2c(N3CCCS3(=O)=O)cc(C(=O)N[C@@H](Cc3ccccc3)[C@H](O)CNC3CCCCC3)cc21 [TCMDC-135315] | 41.25 | 
O=C(NC1CC1)c1ccc(Cn2c(SCc3cccc(Cl)c3)nc3ccccc3c2=O)cc1 [TCMDC-123576] | 23.52 | 
CC1CCN(Cc2cccc(C(=O)NCc3ccc(F)c(-c4cccc(CN5CCN[C@@H](C)C5)c4)c3)c2)CC1 [TCMDC-136206] | 100.7 | 
Oc1ccc(-c2ccccc2)cc1CN1CCCCCC1 [TCMDC-124203] | 12.06 | 
CC(C)(C)OC(=O)Nc1cccc(-c2csc(N=C(N)N)n2)c1 [TCMDC-139458] | -7.948 | 
Cc1ccc(Cn2ncc(N3CCC(N)CC3)c(Cl)c2=O)cc1NC(=O)Nc1ccc(-c2ccccc2)cc1 [TCMDC-141932] | 107.1 | 
Cc1cnc2ccc(NS(=O)(=O)c3ccc4c(Cl)cccc4c3)cc2c1N1CCNCC1 [TCMDC-139558] | 37.46 | 
O=[N+]([O-])c1cccc(Nc2cncc(-c3ccc(CO)cc3)c2)c1 [TCMDC-136670] | 46.28 | 
CCOc1ccc(-c2nonc2NC(=O)c2cccc(Cl)c2)cc1OCC [TCMDC-125200] | 91.59 | 
Cc1c(CCc2cccc(F)c2F)[nH]c2ccccc2c1=O [TCMDC-141293] | 23.35 | 
Cn1c2c(c3ccccc31)CN(CCC1(c3ccc(Cl)c(Cl)c3)CN(C(=O)c3ccccc3)CCO1)CC2 (stereo not drawn) [TCMDC-135562] | -29.91 | 
O=C(NCCN1CCN(S(=O)(=O)c2ccc(OC3CCNCC3)c(Br)c2)CC1)c1ccc(Cl)c(Cl)c1 [TCMDC-141153] | 84.33 | 
CCCc1ccc(Cc2cnc3nc(N)nc(N)c3c2C)cc1 [TCMDC-138046] | 5.48 | 
O=C1NC(c2ccccc2)C2(CCN(CC(O)COc3cccc4ncccc34)CC2)O1 (stereo not shown) [TCMDC-136710] | -26.23 | 
CCCc1ccc(S(=O)(=O)NC2CCN(C(=O)Nc3ccc(I)cc3)CC2)cc1 [TCMDC-139436] | 4.903 | 
CNC(=O)C(NC(=O)c1ccccc1C(=O)OC)c1ccccc1 (stereo not drawn) [TCMDC-137226] | 6.158 | 

Compound | % Inhibition [%] | % Inhibition (% Inhibition) [%]
COc1ccc(NC(=O)[C@H](CC(C)C)Nc2cc(C)nc(NCc3ccccc3C)n2)cc1 [TCMDC-134909] | -97.01 | 
CCN1CC=C(c2c[nH]c3ccccc23)CC1 [TCMDC-124447] | -15.41 | 
C#CCOc1ccccc1CN1CCC(N2CCc3cc(NC(=O)c4cc(C)on4)ccc32)C1 (stereo not drawn) [TCMDC-135075] | -4.764 | 
C=CCOC(=O)N1CCC(CNCc2ccc(-c3cccc(-c4nc5ccccc5[nH]4)c3)cc2)C1.O=C(O)C(F)(F)F (stereo not shown) [TCMDC-132566] | 89.86 | 
FC(F)(F)c1cccc(Nc2nc(-c3ccccc3)nc3ncccc23)c1 [TCMDC-125597] | 73.35 | 
N#Cc1c(N)n(CCc2ccc(F)cc2)c2nc3ccccc3nc12 [TCMDC-125779] | 44.22 | 
COc1ccc(NC(=O)[C@H](Cc2ccccc2)Nc2cc(C)nc(NCc3ccccc3C)n2)cc1 [TCMDC-134904] | -26.59 | 
CC(C)CNC(=S)N1CCCN(c2nc3ccc(Cl)cc3s2)CC1 [TCMDC-139465] | 24.85 | 
COc1ccccc1CCNc1nc(C)cc(N[C@@H](CC(C)C)C(=O)NCc2cccc(F)c2)n1 [TCMDC-134863] | 80.77 | 
NC1CCN(c2nc(NCCCc3ccc(O)cc3)nc(NCc3ccccc3-c3ccccc3)n2)CC1 [TCMDC-133390] | 36.08 | 
Nc1c(Cl)cc(C(O)CNCCCCCOCCc2ccccc2)cc1C(F)(F)F (stereo not drawn) [TCMDC-132081] | 12.69 | 
CCn1c(-c2nonc2N)nc2c(-c3cccc(NC(=O)Nc4ccccc4OC)c3)ncc(OCCCN)c21 [TCMDC-136190] | 111.9 | 
COc1cc(NC(=O)c2c(-c3c(F)cccc3Cl)noc2C)c(OC)cc1Cl [TCMDC-123635] | 20.08 | 
Nc1nccc2ccc(-c3ccc(OCc4ccccc4)cc3)cc12 [TCMDC-133423] | 12.93 | 
Nc1nc2c(ncn2OC[C@H]2COP(=O)(O)CO2)c(=O)[nH]1 [TCMDC-131638] | 1.746 | 
CCCN(CCCCNC(=O)c1ccc(-c2cccnc2)cc1)C1CCc2c(O)cccc2C1 (stereo not shown) [TCMDC-139071] | -19.52 | 
CCCCNc1cc(C)nc(NCc2ccccc2)n1 [TCMDC-123663] | 33.56 | 
C=CCOC(=O)N1CCC(CNCc2cccc(-c3cccc(-c4nc5cc(F)ccc5[nH]4)c3)c2)C1.O=C(O)C(F)(F)F (stereo not shown) [TCMDC-133045] | -22.96 | 
Cc1cc(OCC2CCCO2)c2cc(NC(=O)C(=O)Nc3ccc4nc(C)cc(OCC5CCCO5)c4c3)ccc2n1 (stereo not shown) [TCMDC-139970] | -0.178 | 
CCCCCN1C(=O)N(c2ccc(Cl)c(Cl)c2)C(N(O)C(=O)Nc2ccc(Cl)c(Cl)c2)C1(C)C (stereo not drawn) [TCMDC-124134] | 67.16 | 
O=C(c1cccc(-c2cccc(-c3nc4ccccc4[nH]3)c2)c1)N1CCCCC1CN1CCC(O)C1 (stereo not drawn) [TCMDC-132311] | -3.438 | 
Cc1cccc2nc(-c3ccc(-c4cccc(CNCCNC(=O)c5ccnn5C)c4)cc3)[nH]c12.O=C(O)C(F)(F)F [TCMDC-133011] | 85.89 | 

From paper PMC4552634, “A New Set of Chemical Starting Points with Plasmodium falciparum Transmission-Blocking Potential for Antimalarial Drug Discovery” (PLoS ONE, 2015)
